Assay [1] in a line: NCI Yeast Anticancer Drug Screen. Data for the rad50 strain (AID 155).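 Note: 0% = growth of vehicle-only cultures of the same strain.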 The following applies: S. cerevisiae rad50 strain growth inhibition, stronger effect = higher value. A digest of the protocol: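 Yeast carrying a defined DNA repair defect were exposed to test compounds, and growth was compared with vehicle-treated controls to give percent inhibition.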
Assay [2] is described as follows: NCI Yeast Anticancer Drug Screen. Data for the mec2-1 strain (AID 157). Particulars: S. cerevisiae mec2-1 strain, stronger effect = higher value. In outline:
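Vehicle-treated cultures served as reference for growth inhibition of compound-exposed mec2-1 yeast.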

A short description of assay [3]: NCI Yeast Anticancer Drug Screen. Data for the sgs1 mgt1 strain (AID 161).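 Note: 0% = growth of cultures given vehicle only.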 Particulars: S. cerevisiae sgs1 mgt1 strain, stronger effect = higher value. A digest of the protocol:
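Inhibition of yeast growth, normalised to vehicle-treated controls, is reported for a strain bearing genetic alterations in DNA damage repair.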

The nature of assay [4]: NCI Yeast Anticancer Drug Screen. Data for the cln2 rad14 strain (AID 165).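 Note: 0% = growth equal to vehicle treated cultures.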 Particulars: S. cerevisiae cln2 rad14 strain, stronger effect = higher value. A digest of the protocol: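 Each compound was tested on cln2 rad14 yeast. Inhibition of growth was calculated against vehicle-exposed controls.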
The nature of assay [5]: NCI Yeast Anticancer Drug Screen. Data for the bub3 strain (AID 167). Particulars: S. cerevisiae bub3 mutant strain, stronger effect = higher value. A digest of the protocol: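 Compounds were applied to a genetically altered yeast strain carrying a cell-cycle control defect. Growth inhibition was scored against vehicle-treated controls.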
Assay [6] is described as follows: NCI Yeast Anticancer Drug Screen. Data for the mlh1 rad18 strain (AID 175). Particulars: S. cerevisiae mlh1 rad18 strain growth inhibition, stronger effect = higher value. In outline:
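Vehicle-treated cultures served as the reference for growth inhibition in a yeast strain carrying DNA damage repair alterations exposed to each compound.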

Setting [7] is: at 5.0 µM (retest, dose inferred, filed as 0.5).
Setting [8] is: at 50.0 µM (retest, dose inferred, filed as 5.0).

“And” between values parts separate entries of the source, which are not always exact repeats. Equal entries are not always repeated. The panel holds about 79,000 compounds, 15% with a hit somewhere; the sample as a whole holds those more often. Where a structure was tested more than once in an assay, its records may differ in their call. The source made the active and inactive calls. Cut-off read from the data, not from the text of the source: active = growth inhibition above about 70%; inactive = the rest.

On to `NS(=O)(=O)c1ccc(Nc2c3ccccc3nc3c(C(=O)N4CCN(CCO)CC4)cccc23)cc1`, for which the growth inhibition is 61% (inactive) in assay [1] (setting [7]); 61% (inactive) in assay [1] (setting [8]); 38.6% (inactive) in assay [1] (at 50.0 µM); 39% (inactive) in assay [2] (setting [7]); 39% (inactive) in assay [2] (setting [8]); 40.7% (inactive) in assay [2] (at 50.0 µM). For the same compound, the growth inhibition is 60% (inactive) in assay [3] (setting [7]); 60% (inactive) in assay [3] (setting [8]); 24.4% (inactive) in assay [3] (at 50.0 µM); 25% (inactive) in assay [4] (setting [7]); 25% (inactive) in assay [4] (setting [8]); 29.9% (inactive) in assay [4] (at 50.0 µM). Further, the growth inhibition in assay [5] (setting [7]) was 32% (inactive); in assay [5] (setting [8]), 32% (inactive); in assay [5] (at 50.0 µM) it was 23.9% (inactive); in assay [6] (setting [7]) it was 30% (inactive); in assay [6] (setting [8]), 30% (inactive); in assay [6] (at 50.0 µM), 79.8% (active).
`CC1(C)OC2C(O)C(O)C3OC(C)(C)OC3C2O1` (stereo unspecified): the growth inhibition is -20% (inactive) in assay [1] (setting [7]); 6% (inactive) in assay [1] (setting [8]); 6% (inactive) and 7.9% (inactive) in assay [1] (at 50.0 µM); -13% (inactive) in assay [2] (setting [7]); 2% (inactive) in assay [2] (setting [8]); 9.35% (inactive) and -8.1% (inactive) in assay [2] (at 50.0 µM). The growth inhibition was -6% (inactive) in assay [3] (setting [7]); 2% (inactive) in assay [3] (setting [8]); 14.4% (inactive) and 6.4% (inactive) in assay [3] (at 50.0 µM); -1% (inactive) in assay [4] (setting [7]); 0% (inactive) in assay [4] (setting [8]); 74.1% (active) and -2.4% (inactive) in assay [4] (at 50.0 µM). In addition, the growth inhibition in assay [5] (setting [7]) was 2% (inactive); in assay [5] (setting [8]), 2% (inactive); in assay [5] (at 50.0 µM), 61% (inactive) and 15.4% (inactive); in assay [6] (setting [7]) it was 25% (inactive); in assay [6] (setting [8]), 15% (inactive); in assay [6] (at 50.0 µM), 44% (inactive) and 9.25% (inactive).
As to `COc1ccc(COc2ccc(C(=O)CCN3CCOCC3)cc2)cc1`, the growth inhibition in assay [1] (setting [7]) is 47% (inactive); in assay [1] (setting [8]) it was 62% (inactive); in assay [1] (at 50.0 µM), 96.8% (active); in assay [2] (setting [7]) it was 38% (inactive); in assay [2] (setting [8]), 80% (active); in assay [2] (at 50.0 µM), 96.5% (active). In addition, the growth inhibition in assay [3] (setting [7]) is 61% (inactive); in assay [3] (setting [8]), 87% (active); in assay [3] (at 50.0 µM) it was 97% (active); in assay [4] (setting [7]), 40% (inactive); in assay [4] (setting [8]), 46% (inactive); in assay [4] (at 50.0 µM), 93.8% (active). Besides, the growth inhibition in assay [5] (setting [7]) is 51% (inactive); in assay [5] (setting [8]) it was 80% (active); in assay [5] (at 50.0 µM), 97.4% (active); in assay [6] (setting [7]), 51% (inactive); in assay [6] (setting [8]), 77% (active); in assay [6] (at 50.0 µM) it was 96.8% (active).
Turning to `CC(=O)Oc1cccc2cccnc12`, the growth inhibition is 99% (active) in assay [1] (setting [7]); 99% (active) in assay [1] (setting [8]); 99.2% (active) in assay [1] (at 50.0 µM); 91% (active) in assay [2] (setting [7]); 100% (active) in assay [2] (setting [8]); 99.3% (active) in assay [2] (at 50.0 µM). Further, the growth inhibition was 98% (active) in assay [3] (setting [7]); 100% (active) in assay [3] (setting [8]); 89.2% (active) in assay [3] (at 50.0 µM); 88% (active) in assay [4] (setting [7]); 99% (active) in assay [4] (setting [8]); 98.8% (active) in assay [4] (at 50.0 µM). Also, the growth inhibition in assay [5] (setting [7]) was 98% (active); in assay [5] (setting [8]) it was 100% (active); in assay [5] (at 50.0 µM) it was 99.2% (active); in assay [6] (setting [7]), 96% (active); in assay [6] (setting [8]) it was 99% (active); in assay [6] (at 50.0 µM) it was 98.1% (active).
In the case of `COc1cc(C2C(C#N)=C(C)Nc3nc(N)nc(N)c32)cc(OC)c1OC` (stereo unspecified), the growth inhibition is -6% (inactive) in assay [1] (setting [7]); 19% (inactive) in assay [1] (setting [8]); 24.6% (inactive) in assay [1] (at 50.0 µM); -7% (inactive) in assay [2] (setting [7]); 13% (inactive) in assay [2] (setting [8]); 3.75% (inactive) in assay [2] (at 50.0 µM). Further, the growth inhibition is -8% (inactive) in assay [3] (setting [7]); 10% (inactive) in assay [3] (setting [8]); 19.1% (inactive) in assay [3] (at 50.0 µM); -6% (inactive) in assay [4] (setting [7]); 9% (inactive) in assay [4] (setting [8]); 81.4% (active) in assay [4] (at 50.0 µM). In addition, the growth inhibition is 0% (inactive) in assay [5] (setting [7]); 65% (inactive) in assay [5] (setting [8]); 1.2% (inactive) in assay [5] (at 50.0 µM); -1% (inactive) in assay [6] (setting [7]); 21% (inactive) in assay [6] (setting [8]); 8.95% (inactive) in assay [6] (at 50.0 µM).
Consider `O=[N+]([O-])c1c(Cl)nc2ccccn12`, for which the growth inhibition in assay [1] (setting [7]) is 2% (inactive); in assay [1] (setting [8]), 26% (inactive); in assay [1] (at 50.0 µM), 14.4% (inactive); in assay [2] (setting [7]) it was 3% (inactive); in assay [2] (setting [8]) it was 28% (inactive); in assay [2] (at 50.0 µM), 26.1% (inactive). Further, the growth inhibition in assay [3] (setting [7]) is 2% (inactive); in assay [3] (setting [8]) it was 27% (inactive); in assay [3] (at 50.0 µM) it was 31.1% (inactive); in assay [4] (setting [7]), 2% (inactive); in assay [4] (setting [8]), 15% (inactive); in assay [4] (at 50.0 µM) it was -0.55% (inactive). Besides, the growth inhibition was 0% (inactive) in assay [5] (setting [7]); 14% (inactive) in assay [5] (setting [8]); -2.05% (inactive) in assay [5] (at 50.0 µM); 2% (inactive) in assay [6] (setting [7]); 26% (inactive) in assay [6] (setting [8]); 70.5% (active) in assay [6] (at 50.0 µM).
On to `CC(=O)[C@]1(O)Cc2c(O)c3c(c(O)c2[C@@H](OC2CC(N)C(O)C(C)O2)C1)C(=O)c1c(O)cccc1C3=O` (stereo partly specified), for which the growth inhibition is 88% (active) and 91% (active) in assay [1] (setting [7]); 97% (active) and 96% (active) in assay [1] (setting [8]); 91.1% (active) and 86.5% (active) in assay [1] (at 50.0 µM); 81% (active) and 80% (active) in assay [2] (setting [7]); 98% (active) and 97% (active) in assay [2] (setting [8]); 92.5% (active) and 89% (active) in assay [2] (at 50.0 µM). Also, the growth inhibition in assay [3] (setting [7]) is 73% (active) and 92% (active); in assay [3] (setting [8]), 96% (active) and 98% (active); in assay [3] (at 50.0 µM), 92.4% (active) and 88.3% (active); in assay [4] (setting [7]) it was 57% (inactive) and 66% (inactive); in assay [4] (setting [8]), 97% (active) and 95% (active); in assay [4] (at 50.0 µM) it was 88.7% (active) and 89.2% (active). Also, the growth inhibition in assay [5] (setting [7]) is 77% (active) and 86% (active); in assay [5] (setting [8]) it was 97% (active) and 98% (active); in assay [5] (at 50.0 µM), 90.8% (active) and 89% (active); in assay [6] (setting [7]) it was 90% (active) and 87% (active); in assay [6] (setting [8]), 97% (active) and 95% (active); in assay [6] (at 50.0 µM), 90.2% (active) and 92% (active).

The values are drawn from PubChem BioAssay (NCI).
